Reference: PubChem BioAssay (Tox21)
Where “and” joins values, the source holds several entries; their conditions need not be identical. Equal entries are not always repeated. Results filed as inconclusive are left out. Calls of active or inactive are those of the source. Unless noted, calls come from the whole dose curve; as a rule, active = well fitted curve in the direction sought with a large enough effect in the repeat runs; inconclusive = weak or mixed curves; inactive = no such curve, though single readings can be large; an effect the other way counts as inactive or inconclusive.

Key:
[1] = qHTS assay to identify aromatase inhibitors - cell viability counter screen (AID 743084);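 note: cells stimulated with testosterone during compound exposure; nearly all actives have a fitted effect of over 55% in size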; note: potency is the fitted concentration of half-maximal effect
[2] = target: Aryl hydrocarbon receptor (Homo sapiens) (UniProt P35869); experiment: qHTS assay to identify small molecule that activate the aryl hydrocarbon receptor (AhR) signaling pathway (AID 743085); note: nearly all actives have a fitted effect of over 15% in size; note: potency is the fitted concentration of half-maximal effect;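 for activation: HG2L7.5c1 human HepG2 liver cells with stably integrated DRE-driven firefly reporter; series mostly up to about 70 µM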
In short: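 A multiplexed format paired cell viability (CellTiter-Fluor fluorescence) with AhR-dependent luciferase output (ONE-Glo luminescence) in the same wells of HepG2 DRE-luc cells after 24 h compound exposure at 37C.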

[3] = qHTS assay to identify small molecule that activate the aryl hydrocarbon receptor (AhR) signaling pathway - cell viability counter screen (AID 743086); note: nearly all actives have a fitted effect of over 45% in size; note: potency is the fitted concentration of half-maximal effect
In short: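 HepG2-AhR-luc (HG2L7.5c1) cells, 4000/well, were preincubated 5 h at 37C, exposed to compound in qHTS format for 24 hr at 37C, then given CellTiter-Fluor for 30 min; viability was read as fluorescence in the reporter wells.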

[4] = target: Peroxisome proliferator-activated receptor gamma (Homo sapiens) (UniProt P37231); experiment: qHTS assay to identify small molecule agonists of the peroxisome proliferator-activated receptor gamma (PPARg) signaling pathway (AID 743094; active = well fitted activation curve with a large enough effect in the signal ratio in the repeat runs, not every such curve was filed as active; the % refers to the signal ratio)
In short: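 Fluorescence-based beta-lactamase readout in HEK293H PPARg UAS-bla cells after 17 h compound exposure (37C) and 1 h B/G FRET substrate incubation at room temperature.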

[5] = target: Peroxisome proliferator-activated receptor gamma (Homo sapiens) (UniProt P37231); experiment: qHTS assay to identify small molecule antagonists of the peroxisome proliferator-activated receptor gamma (PPARg) signaling pathway (AID 743191; calls by dose curve; note: series mostly up to about 63 µM; nearly all actives have a fitted effect of over 30% in size)
In short: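 GeneBLAzer PPARg UAS-bla HEK293H cells carrying a UAS-driven beta-lactamase reporter were plated at 3000 cells/well, preincubated 5 h at 37C, then given compound for 17 h at 37C; LiveBLAzer B/G FRET substrate was read after 1 h at room temperature.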

[6] = qHTS assay to identify small molecule antagonists of the peroxisome proliferator-activated receptor gamma (PPARg) signaling pathway - cell viability counter screen (AID 743194); note: nearly all actives have a fitted effect of over 55% in size
In short: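 PPARg-UAS-bla HEK293H cells were plated, rested 5 h at 37 C, then treated with compounds plus rosiglitazone (50 nM final) for 17 h at 37 C; viability was then read by CellTiter-Glo luminescence after 30 min at room temperature.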

[7] = qHTS assay for small molecule agonists of the antioxidant response element (ARE) signaling pathway (AID 743202; active = well fitted activation curve with a large enough effect in the signal ratio in the repeat runs, not every such curve was filed as active; the % refers to the signal ratio; note: potency is the fitted concentration of half-maximal effect)
In short: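 Steps: seed ARE-bla HepG2 cells (2,000/well); incubate 5 h at 37 C; add compounds by pin tool; incubate 16 h at 37 C; add FRET substrate; read fluorescence after 2 h at RT.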

[8] = qHTS assay for small molecule agonists of the antioxidant response element (ARE) signaling pathway - cell viability counter screen (AID 743203; calls by dose curve; note: nearly all actives have a fitted effect of over 55% in size)
In short: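 Parallel cytotoxicity read-out for the ARE-bla screen: HepG2 reporter cells, 16 hrs with compounds, then CellTiter-Glo luminescence.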

[9] = qHTS assay for small molecule activators of the heat shock response signaling pathway - cell viability counter screen (AID 743209); note: nearly all actives have a fitted effect of over 50% in size
In short: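 To flag cytotoxic compounds, HSE-bla HeLa cells plated at 1500 cells/well were dosed for 5 h at 37 C, followed by the reporter FRET read and then CellTiter-Glo, with luminescence recorded 30 min after reagent addition.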

[10] = qHTS assay for small molecule activators of the heat shock response signaling pathway (AID 743210; active = well fitted activation curve with a large enough effect in the signal ratio in the repeat runs, with a control signal flat, not every such curve was filed as active; the % refers to the signal ratio;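 note: HeLa cells with beta-lactamase reporter driven by heat shock elements; series mostly up to about 63 µM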)
In short: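 Activation of heat shock element-controlled beta-lactamase expression is measured in HeLa cells by LiveBLAzer FRET fluorescence, with compound exposure lasting 5 h at 37 C and substrate loading 2.5 h at room temperature.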

Measured: Potency

Sequence of Peroxisome proliferator-activated receptor gamma (Homo sapiens) (P37231 whole entry, looked up): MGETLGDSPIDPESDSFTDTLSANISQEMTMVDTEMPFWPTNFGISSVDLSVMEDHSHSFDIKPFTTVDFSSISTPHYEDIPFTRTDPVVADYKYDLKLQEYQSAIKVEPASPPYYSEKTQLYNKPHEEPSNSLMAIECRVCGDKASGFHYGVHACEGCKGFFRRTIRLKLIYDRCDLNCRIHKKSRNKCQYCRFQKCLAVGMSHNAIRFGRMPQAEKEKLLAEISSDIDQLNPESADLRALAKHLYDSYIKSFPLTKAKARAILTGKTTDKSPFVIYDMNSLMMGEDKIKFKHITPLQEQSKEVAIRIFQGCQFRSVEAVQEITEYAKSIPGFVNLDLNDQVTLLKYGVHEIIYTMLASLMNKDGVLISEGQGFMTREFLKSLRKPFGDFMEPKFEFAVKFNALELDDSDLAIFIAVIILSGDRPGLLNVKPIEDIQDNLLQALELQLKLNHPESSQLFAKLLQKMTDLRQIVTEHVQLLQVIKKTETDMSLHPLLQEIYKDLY
Sequence of Aryl hydrocarbon receptor (Homo sapiens) (P35869 whole entry, looked up): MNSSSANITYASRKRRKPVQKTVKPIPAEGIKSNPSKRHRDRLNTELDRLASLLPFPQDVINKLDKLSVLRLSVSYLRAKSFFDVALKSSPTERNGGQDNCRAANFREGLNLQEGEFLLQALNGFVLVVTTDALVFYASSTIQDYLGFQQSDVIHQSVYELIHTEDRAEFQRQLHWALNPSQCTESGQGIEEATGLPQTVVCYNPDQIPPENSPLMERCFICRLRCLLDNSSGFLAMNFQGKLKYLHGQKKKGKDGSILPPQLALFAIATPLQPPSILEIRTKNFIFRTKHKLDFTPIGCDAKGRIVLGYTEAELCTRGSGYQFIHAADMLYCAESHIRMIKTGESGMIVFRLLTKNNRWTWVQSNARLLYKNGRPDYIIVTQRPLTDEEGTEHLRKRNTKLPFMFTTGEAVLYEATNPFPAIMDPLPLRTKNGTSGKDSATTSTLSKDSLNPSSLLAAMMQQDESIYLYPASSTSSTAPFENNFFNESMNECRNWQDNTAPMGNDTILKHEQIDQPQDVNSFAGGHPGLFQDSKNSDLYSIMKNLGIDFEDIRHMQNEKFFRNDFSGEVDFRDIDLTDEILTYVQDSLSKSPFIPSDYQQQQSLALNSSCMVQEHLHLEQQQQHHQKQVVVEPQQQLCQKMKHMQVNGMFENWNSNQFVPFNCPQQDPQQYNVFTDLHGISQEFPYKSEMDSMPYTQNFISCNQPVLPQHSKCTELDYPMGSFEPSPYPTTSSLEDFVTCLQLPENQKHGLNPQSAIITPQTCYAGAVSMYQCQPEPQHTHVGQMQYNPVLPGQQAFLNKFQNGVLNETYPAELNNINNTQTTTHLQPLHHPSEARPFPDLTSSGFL

OCC#CCO
inactive: all assays above

O=[N+]([O-])C(CO)(CO)CO
active: [7] 33.9 µM and 21.7 µM
inactive: all other assays above

C=CC(=O)OCCCCCCCC(C)C
inactive: all assays above

OC[C@@H](O)[C@@H](O)[C@H](O)[C@@H](O)CO
inactive: all assays above

OC[C@@H](O)[C@H](O)[C@H](O)[C@@H](O)CO
inactive: all assays above

Cc1cc(=O)[nH]c(C(C)C)n1
not listed: [9]
inactive: all other assays above

CCc1ccc(O)cc1
not listed: [9]
inactive: all other assays above

CCCCCCC(C)(C)S
inactive: all assays above

CCCCCCOC(C)=O
not listed: [10]
inactive: all other assays above

O=C(Oc1ccccc1)c1ccc(O)cc1
inactive: all assays above

Cn1c([N+](=O)[O-])cnc1COC(N)=O
inactive: all assays above

C=C1C2CCC(C2)C1(C)C (stereo unspecified)
not listed: [9]
inactive: all other assays above

CCc1ccccc1O
inactive: all assays above

NS(=O)(=O)c1cc2c(cc1Cl)NC=NS2(=O)=O
not listed: [9]
inactive: all other assays above

CN(C)c1cccc(O)c1
active: [2] 15.6 µM and 30.6 µM | [7] 55.3 µM
not listed: [9]
inactive: all other assays above

OCC1CCCO1 (stereo unspecified)
not listed: [9]
inactive: all other assays above

O=C1O[C@H](CO)[C@@H](O)[C@H](O)[C@H]1O
inactive: all assays above

COC(=O)c1ccc(C(=O)OC)cc1
not listed: [9] | [10]
inactive: all other assays above

CCCCCCCCCCCCOCC1CO1 (stereo unspecified)
not listed: [9]
inactive: all other assays above

CC(C)(CO)COC(=O)C(C)(C)CO
inactive: all assays above

O=S(=O)(Oc1ccc(Cl)cc1Cl)c1ccccc1
not listed: [9]
inactive: all other assays above

Cc1ccc(N)c(S(=O)(=O)O)c1
inactive: all assays above

CCCCC(CC)COC(C)=O (stereo unspecified)
inactive: all assays above

CCCCOCCOCCOC(=O)CCCCC(=O)OCCOCCOCCCC
inactive: all assays above

c1ccc2ccccc2c1
inactive: all assays above

CC(C)(N=C=O)c1cccc(C(C)(C)N=C=O)c1
not listed: [9]
inactive: all other assays above

O=[N+]([O-])c1cccc(Cl)c1
inactive: all assays above

CC(=O)Nc1ccc(C(=O)O)cc1
not listed: [9]
inactive: all other assays above

O=S(=O)(O)CCS
inactive: all assays above

C=C(C)C(=O)OCC(CC)(COC(=O)C(=C)C)COC(=O)C(=C)C
not listed: [9] | [10]
inactive: all other assays above

COCC(C)O (stereo unspecified)
not listed: [9] | [10]
inactive: all other assays above

Clc1ccc(Cl)c(Cl)c1Cl
inactive: all assays above

Nc1c(S(=O)(=O)O)cc(Br)c2c1C(=O)c1ccccc1C2=O
active: [1] 34.4 µM | [2] 31.3 µM and 30.6 µM | [3] 24.3 µM | [7] 27.9 µM
inactive: all other assays above

CCCCCCCCC
inactive: all assays above

NCc1cccc(CN)c1
inactive: all assays above

OC1CCCC1
not listed: [9]
inactive: all other assays above

C=C(C)C(=O)OCCCCCCCCCCCC
inactive: all assays above

NCCc1ccc(O)c(O)c1
active: [1] 27.4 µM | [7] 109 nM and 376 nM
not listed: [10]
inactive: all other assays above

CCCCC(CC)COC(=O)/C=C\C(=O)OCC(CC)CCCC (stereo unspecified)
not listed: [7] | [10]
inactive: all other assays above

O=C1CCCCC1
not listed: [3] | [9]
inactive: all other assays above

CS(=O)(=O)Nc1ccc([N+](=O)[O-])cc1Oc1ccccc1
inactive: [1] | [2] | [3] | [6] | [8] | [10]

CC(C)Cc1ccccc1
not listed: [3]
inactive: all other assays above

CC1Cc2ccccc2N1NC(=O)c1ccc(Cl)c(S(N)(=O)=O)c1 (stereo unspecified)
not listed: [3] | [10]
inactive: all other assays above

C=C(C)C(=O)OCCC[Si](OC)(OC)OC
not listed: [9]
inactive: all other assays above

COC(=O)Nc1nc2ccc(Sc3ccccc3)cc2[nH]1
active: [2] 1.8 µM and 9.69 µM
not listed: [5] | [7] | [10]
inactive: all other assays above

CCOC(=O)[C@H](CCc1ccccc1)N[C@@H](C)C(=O)N1Cc2ccccc2C[C@H]1C(=O)O
active: [2] 6.16 µM
not listed: [3]
inactive: all other assays above

COCC(=O)O
not listed: [3]
inactive: all other assays above

Oc1ccc2ccccc2c1
active: [2] 49.7 µM and 27.3 µM | [7] 35.2 µM and 21.7 µM
not listed: [4] | [5]
inactive: all other assays above

CCOC(=O)C1OC1c1ccccc1 (stereo unspecified)
not listed: [3]
inactive: all other assays above
